In ChEMBL document CHEMBL3988442, “University of Dundee, Small-Polar-MMV Screening Library” (2021):
For some of these results: Entries with a potency or affinity are not part of this list.

What was measured:
Design in all cases: scale not given: direction of the effect not stated beside the values
[1] = biological target: Protein translocase subunit SecA (Escherichia coli (strain K12)) (UniProt P10408); test: Assay to Identify E. coli SecA ATPase Inhibitors; format: functional; settings: 30 µM
[2] = biological target: T1, Ubiquitin-activating enzyme e1, putative (Leishmania donovani (strain BPK282A1)) (UniProt E9BSI1); test: Leishmania donovani Ubiquitin Activating Enzyme (LdE1); format: functional; settings: 30 µM
T1 sequence (whole entry): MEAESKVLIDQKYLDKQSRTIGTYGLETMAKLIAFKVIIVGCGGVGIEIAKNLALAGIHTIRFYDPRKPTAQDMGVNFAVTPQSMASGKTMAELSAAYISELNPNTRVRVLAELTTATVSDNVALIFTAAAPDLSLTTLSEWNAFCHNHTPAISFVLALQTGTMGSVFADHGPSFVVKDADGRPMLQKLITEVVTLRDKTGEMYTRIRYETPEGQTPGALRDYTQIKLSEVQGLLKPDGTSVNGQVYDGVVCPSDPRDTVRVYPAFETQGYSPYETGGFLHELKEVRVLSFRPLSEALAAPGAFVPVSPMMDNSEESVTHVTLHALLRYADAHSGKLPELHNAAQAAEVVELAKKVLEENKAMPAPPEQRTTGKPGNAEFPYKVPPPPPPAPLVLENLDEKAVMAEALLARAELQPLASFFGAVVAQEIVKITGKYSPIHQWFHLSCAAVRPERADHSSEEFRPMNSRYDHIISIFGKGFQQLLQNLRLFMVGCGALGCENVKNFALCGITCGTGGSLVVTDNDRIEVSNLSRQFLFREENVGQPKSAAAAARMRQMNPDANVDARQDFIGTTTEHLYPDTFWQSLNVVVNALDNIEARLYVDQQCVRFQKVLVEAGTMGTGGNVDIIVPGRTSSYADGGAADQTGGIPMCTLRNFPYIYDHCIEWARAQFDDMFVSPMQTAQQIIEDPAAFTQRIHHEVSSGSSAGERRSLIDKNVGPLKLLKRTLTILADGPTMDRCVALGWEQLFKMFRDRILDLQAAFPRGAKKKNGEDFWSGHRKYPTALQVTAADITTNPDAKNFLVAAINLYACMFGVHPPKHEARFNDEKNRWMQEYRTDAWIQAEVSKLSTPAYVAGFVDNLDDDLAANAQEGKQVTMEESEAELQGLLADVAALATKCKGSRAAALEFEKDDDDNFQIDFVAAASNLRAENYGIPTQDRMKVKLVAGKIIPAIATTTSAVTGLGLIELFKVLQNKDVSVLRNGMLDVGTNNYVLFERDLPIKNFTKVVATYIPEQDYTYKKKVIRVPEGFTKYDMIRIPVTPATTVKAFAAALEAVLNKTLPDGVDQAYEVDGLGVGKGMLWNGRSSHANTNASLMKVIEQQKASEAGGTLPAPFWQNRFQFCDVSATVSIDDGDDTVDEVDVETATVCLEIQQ

[3] = biological target: AMP-activated protein kinase, AMPK (Homo sapiens) (UniProt P54646+O43741+P54619+Q9UGJ0+Q9Y478+Q13131+Q9UGI9); test: AMP-dependent Kinase enzyme assay. An in vitro enzyme assay that detects ADP turnover that is directly proportional to AMPK activity. This uses naive AMPK that is activated during the assay with MK-8722; format: functional; settings: 30 µM
[4] = biological target: Sialic acid-binding Ig-like lectin 9 (Homo sapiens) (UniProt Q9Y336); test: Hs-Siglec9 ALPHAscreen SOP 20170721; settings: 10 µM
Trypanosoma cruzi = test: Trypanosoma cruzi phosphomannomutase and mannose-1-phosphate guanylyltransferase assay; format: functional; settings: 10 µM
[5] = biological target: T2, Arginase-2, mitochondrial (Homo sapiens) (UniProt P78540); test: in vitro enzyme assay to detect the production of urea directly proportional to the activity of Arginase II; format: functional; settings: 33.3 µM; further: in the data most compounds retested in dose-response had high values
T2 sequence (whole entry): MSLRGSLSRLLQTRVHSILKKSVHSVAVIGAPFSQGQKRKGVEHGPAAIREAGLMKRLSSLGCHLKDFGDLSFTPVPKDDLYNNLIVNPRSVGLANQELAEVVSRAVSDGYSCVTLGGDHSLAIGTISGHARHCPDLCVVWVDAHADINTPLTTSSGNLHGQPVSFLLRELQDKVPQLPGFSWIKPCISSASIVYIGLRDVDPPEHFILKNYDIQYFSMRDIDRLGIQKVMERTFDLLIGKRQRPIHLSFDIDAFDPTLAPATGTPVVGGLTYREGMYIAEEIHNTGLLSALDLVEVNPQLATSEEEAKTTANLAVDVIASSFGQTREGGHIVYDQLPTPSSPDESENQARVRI

[6] = biological target: T3, Proteasome subunit beta (Trypanosoma cruzi) (UniProt O96673); test: Trypanosoma cruzi proteasome chymotrypsin-like activity (TcProtChymo) assay.; further: in the data most compounds retested in dose-response had high values; format: functional; settings: 9.37 µM
T3 sequence (whole entry): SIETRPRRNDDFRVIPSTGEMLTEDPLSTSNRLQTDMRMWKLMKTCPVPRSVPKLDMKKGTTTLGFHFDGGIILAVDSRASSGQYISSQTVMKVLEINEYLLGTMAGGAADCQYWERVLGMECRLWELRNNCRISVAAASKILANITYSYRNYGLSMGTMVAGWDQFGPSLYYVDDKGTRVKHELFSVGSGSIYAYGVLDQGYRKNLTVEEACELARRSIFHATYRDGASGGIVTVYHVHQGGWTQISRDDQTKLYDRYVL

Homo sapiens = species: Homo sapiens; test: To identify inhibition of the IFN signalling (Jak-Stat) pathway via expression of an eGFP reporter gene under the control of an IFN-stimulated response element (ISRE) containing MxA promoter.; format: functional; settings: 30 µM
[7] = biological target: T4, Tyrosyl-tRNA synthetase, putative (Trypanosoma cruzi (strain CL Brener)) (UniProt Q4DSP6); test: Trypanosoma cruzi tyrosyl tRNA synthetase (TcYRS) _High Tyrosine SOP; format: functional; settings: 30 µM; further: in the data most compounds retested in dose-response had high values
T4 sequence (whole entry): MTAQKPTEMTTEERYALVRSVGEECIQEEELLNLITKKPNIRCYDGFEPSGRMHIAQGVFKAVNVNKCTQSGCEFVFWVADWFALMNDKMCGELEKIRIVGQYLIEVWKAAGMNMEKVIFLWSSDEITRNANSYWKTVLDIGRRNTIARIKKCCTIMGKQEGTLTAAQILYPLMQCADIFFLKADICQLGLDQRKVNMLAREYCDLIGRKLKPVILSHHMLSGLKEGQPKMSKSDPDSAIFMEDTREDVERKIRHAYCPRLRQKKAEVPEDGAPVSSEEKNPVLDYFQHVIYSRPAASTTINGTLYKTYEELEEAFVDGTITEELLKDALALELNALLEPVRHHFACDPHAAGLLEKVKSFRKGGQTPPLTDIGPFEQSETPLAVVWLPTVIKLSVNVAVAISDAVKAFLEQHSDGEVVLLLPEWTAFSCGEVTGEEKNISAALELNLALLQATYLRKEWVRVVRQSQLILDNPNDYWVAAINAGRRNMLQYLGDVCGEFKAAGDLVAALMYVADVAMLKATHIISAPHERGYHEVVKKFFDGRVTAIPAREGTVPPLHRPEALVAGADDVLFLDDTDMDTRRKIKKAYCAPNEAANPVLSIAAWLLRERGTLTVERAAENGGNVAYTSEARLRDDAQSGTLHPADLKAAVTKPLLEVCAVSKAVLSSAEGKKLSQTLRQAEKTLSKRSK

[8] = biological target: T4, Tyrosyl-tRNA synthetase, putative (Trypanosoma cruzi (strain CL Brener)); test: Trypanosoma cruzi tyrosyl tRNA synthetase (TcYRS) SOP; format: functional; settings: 30 µM
[9] = biological target: Chromo domain-containing protein 1 (Saccharomyces cerevisiae (strain ATCC 204508 / S288c) (Baker's yeast)) (UniProt P32657); test: ScCHD-1 Enzyme Inhibition Assay; format: functional; settings: 30 µM; further: in the data most compounds retested in dose-response had high values
Sequence of Chromo domain-containing protein 1 (Saccharomyces cerevisiae (strain ATCC 204508 / S288c) (Baker's yeast)) (P32657 whole entry, the tested form may be a part): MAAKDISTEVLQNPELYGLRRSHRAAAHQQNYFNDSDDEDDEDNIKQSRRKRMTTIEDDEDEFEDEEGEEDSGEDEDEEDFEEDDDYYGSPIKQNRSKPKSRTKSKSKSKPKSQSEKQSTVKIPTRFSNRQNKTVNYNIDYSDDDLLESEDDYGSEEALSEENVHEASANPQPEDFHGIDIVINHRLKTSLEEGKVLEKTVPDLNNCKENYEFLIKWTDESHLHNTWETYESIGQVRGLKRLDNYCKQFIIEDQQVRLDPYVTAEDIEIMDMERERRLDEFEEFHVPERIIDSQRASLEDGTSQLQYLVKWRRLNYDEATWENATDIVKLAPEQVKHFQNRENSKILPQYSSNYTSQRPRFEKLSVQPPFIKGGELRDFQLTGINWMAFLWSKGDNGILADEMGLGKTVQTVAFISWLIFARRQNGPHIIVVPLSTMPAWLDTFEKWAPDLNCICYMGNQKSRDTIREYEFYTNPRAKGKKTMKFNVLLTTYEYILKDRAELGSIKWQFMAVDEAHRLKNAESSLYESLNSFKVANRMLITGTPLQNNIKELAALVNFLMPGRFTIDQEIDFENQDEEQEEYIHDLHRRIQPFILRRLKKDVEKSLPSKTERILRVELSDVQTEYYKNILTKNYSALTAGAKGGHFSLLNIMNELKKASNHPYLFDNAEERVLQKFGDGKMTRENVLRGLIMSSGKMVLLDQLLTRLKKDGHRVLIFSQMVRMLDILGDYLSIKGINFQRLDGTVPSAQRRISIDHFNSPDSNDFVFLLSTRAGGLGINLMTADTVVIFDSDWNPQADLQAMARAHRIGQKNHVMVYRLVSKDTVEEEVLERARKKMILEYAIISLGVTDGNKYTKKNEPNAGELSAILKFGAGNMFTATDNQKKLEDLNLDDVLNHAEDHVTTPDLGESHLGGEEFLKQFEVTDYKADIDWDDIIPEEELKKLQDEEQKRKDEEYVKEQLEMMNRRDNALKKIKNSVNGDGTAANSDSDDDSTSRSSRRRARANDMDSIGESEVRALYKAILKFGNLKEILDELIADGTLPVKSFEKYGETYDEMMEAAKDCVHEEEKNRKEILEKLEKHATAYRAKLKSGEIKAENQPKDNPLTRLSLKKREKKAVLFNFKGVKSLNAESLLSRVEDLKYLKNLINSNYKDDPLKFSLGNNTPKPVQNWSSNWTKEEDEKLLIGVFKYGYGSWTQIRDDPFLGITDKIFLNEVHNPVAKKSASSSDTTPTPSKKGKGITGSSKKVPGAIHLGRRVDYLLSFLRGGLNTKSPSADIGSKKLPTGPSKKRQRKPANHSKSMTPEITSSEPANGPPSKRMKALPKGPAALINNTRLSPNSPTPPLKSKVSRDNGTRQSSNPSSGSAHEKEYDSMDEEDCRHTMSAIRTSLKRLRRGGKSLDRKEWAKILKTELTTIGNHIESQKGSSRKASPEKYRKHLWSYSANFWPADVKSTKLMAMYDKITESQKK

Sequence of Protein translocase subunit SecA (Escherichia coli (strain K12)) (P10408 whole entry): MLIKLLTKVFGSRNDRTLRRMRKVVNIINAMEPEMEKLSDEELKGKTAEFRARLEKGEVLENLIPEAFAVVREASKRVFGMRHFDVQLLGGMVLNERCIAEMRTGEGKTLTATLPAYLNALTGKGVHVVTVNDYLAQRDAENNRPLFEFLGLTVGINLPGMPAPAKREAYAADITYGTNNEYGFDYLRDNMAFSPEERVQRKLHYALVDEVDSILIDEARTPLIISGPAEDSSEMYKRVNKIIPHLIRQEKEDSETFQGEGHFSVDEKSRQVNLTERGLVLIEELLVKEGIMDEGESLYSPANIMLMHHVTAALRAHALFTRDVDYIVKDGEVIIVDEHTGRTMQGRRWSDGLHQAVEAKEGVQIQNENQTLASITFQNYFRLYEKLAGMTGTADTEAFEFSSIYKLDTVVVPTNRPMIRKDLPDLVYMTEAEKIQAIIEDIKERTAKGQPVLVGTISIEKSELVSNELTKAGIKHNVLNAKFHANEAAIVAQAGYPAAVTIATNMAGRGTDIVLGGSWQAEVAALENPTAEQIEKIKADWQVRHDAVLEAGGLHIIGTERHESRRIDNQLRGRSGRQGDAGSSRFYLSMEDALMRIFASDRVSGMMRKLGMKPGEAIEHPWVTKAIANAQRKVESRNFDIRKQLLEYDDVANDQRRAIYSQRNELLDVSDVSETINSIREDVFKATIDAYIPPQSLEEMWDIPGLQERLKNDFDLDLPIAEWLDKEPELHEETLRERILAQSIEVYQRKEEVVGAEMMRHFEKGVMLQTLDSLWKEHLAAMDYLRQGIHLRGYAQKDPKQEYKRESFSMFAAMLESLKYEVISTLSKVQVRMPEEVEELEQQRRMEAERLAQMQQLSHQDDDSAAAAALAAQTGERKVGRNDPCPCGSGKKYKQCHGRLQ
Sequence of Sialic acid-binding Ig-like lectin 9 (Homo sapiens) (Q9Y336 whole entry): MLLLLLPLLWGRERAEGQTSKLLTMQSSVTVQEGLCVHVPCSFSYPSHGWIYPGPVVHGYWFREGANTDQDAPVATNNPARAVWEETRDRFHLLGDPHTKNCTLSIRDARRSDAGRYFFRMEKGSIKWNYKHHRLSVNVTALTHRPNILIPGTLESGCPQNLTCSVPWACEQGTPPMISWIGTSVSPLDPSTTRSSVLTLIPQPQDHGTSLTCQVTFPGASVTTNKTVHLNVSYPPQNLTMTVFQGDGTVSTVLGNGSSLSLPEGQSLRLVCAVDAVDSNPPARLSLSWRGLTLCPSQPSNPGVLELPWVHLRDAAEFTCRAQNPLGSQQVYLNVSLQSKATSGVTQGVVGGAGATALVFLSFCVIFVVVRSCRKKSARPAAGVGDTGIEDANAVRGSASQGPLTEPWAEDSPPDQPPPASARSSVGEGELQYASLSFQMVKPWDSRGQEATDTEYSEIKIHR

SMILES | Percent Effect [1] [%] | Percent Effect [2] [%] | Percent Effect [3] [%] | Percent Effect [4] [%] | Percent Effect (Trypanosoma cruzi) [%] | Percent Effect [5] [%] | Percent Effect [6] [%] | Percent Effect (Homo sapiens) [%] | Percent Effect [7] [%] | Percent Effect [8] [%] | Percent Effect [9] [%]
Cc1cc(=O)[nH]c(NCCNC(=O)C(c2ccc(F)cc2)N(C)C)n1 (stereo not given) | 4.65 | 11 | 0.926 | 2.46 | -9.72 | -10.8 | 17.4 | 21.7 | 8.33 | 16.1 | -5.31
CCc1cnc2c(c1Nc1ccc(OC)cc1)c(=O)n(C)c(=O)n2C | -1.52 | 18.2 | 0.437 | -14.7 | 2.66 | -41.9 | 8.88 | 11.4 | 4.23 | 8.97 | -11.2
Cc1nc(C)n(CC2CCCN2CCCOc2ccc(F)cc2)n1 (stereo not given) | -4.9 | -15.2 | -12.2 | -1.58 | 7.84 | 0 | 8.93 | 7.36 | 8.37 | 13.9 | -6.25
O=C(NCCC1=CCCCC1)NCc1nnc2n1CCC2 | -2.33 | 15.8 | 1.86 | -11.8 | -5.88 | 7.91 | 6.18 | 7.88 | 7.39 | 16.1 | -8.65
OC1CCN(Cc2c(C3CCCNC3)[nH]c3ncccc23)CC1 (stereo not given) | -5.49 | 12.2 | 11.9 | 5.12 | -5.93 | -3.94 | 8.42 | -1.37 | -5.38 | 9.09 | -6.12
COc1ccc(OCc2nc(C(=O)N3CC[C@H](O)[C@@H](O)C3)co2)cc1 | -5.04 | 2.7 | -0.405 | 4.91 | -3.09 | -0.476 | 12.8 | -0.834 | 6.88 | 12.2 | -4.44
CCCC(=O)N1CCC(O)(Cn2c(CC)nc3ccccc3c2=O)CC1 | -1.08 | 17.6 | 21.5 | -2.15 | 3.16 | -1.16 | 9.2 | 17.3 | 4.3 | 3.9 | -6.13
Cn1cnc(S(=O)(=O)NCCCN2CCOCC2)c1Cl | -3.33 | 2.7 | -5.32 | -2.1 | -10.5 | 26.1 | 7.21 | 16.1 | 4.43 | 3.7 | -8.3
O=C(CC1CCCCC1)N1CCN(C(=O)NCc2ccccn2)CC1 | -3.1 | 10.4 | 1.16 | -0.668 | 1.86 | 1.05 | 6.39 | -4.56 | 4.76 | -16.5 | -15
CC(=O)c1cn(CCC(=O)N[C@H](C(=O)O)C(C)C)c2ccccc12 | -1.16 | 12 | 3.61 | -0.198 | -2.95 | -9.68 | 11.7 | 8.13 | 7.41 | 15.4 | -3.85
CC1CCCN(CCNC(=O)c2ccn(-c3ccccc3)n2)C1 (stereo not given) | -0.427 | 18.2 | 2.11 | -6.84 | -8.05 | 4.63 | 5.07 | 16.5 | 8.74 | 12.2 | -8.6
CC(C)c1nccn1C1CCCN(C(=O)c2ccc3[nH]nnc3c2)C1 (stereo not given) | -8.55 | 7.79 | -5.52 | -4.53 | 9.89 | -1.05 | 19 | -2.41 | 4.76 | 11.8 | -22.9
COc1ccccc1C(=O)N(C)Cc1ncc(C)c(OC)c1C | -0.917 | -2.6 | 2.31 | 10.5 | -1.86 | 0.21 | 3.8 | 5.2 | -0.952 | -2.35 | -15.8
O=C(c1cc(Cl)c2c(c1)OCO2)N1CCN(c2nccs2)CC1 | -3.24 | 11 | -2.85 | 1.89 | 2.55 | 3.18 | 7.45 | 3.79 | 7.53 | 15 | -3.25
CCc1ccc(C(=O)Nc2ccc(CC3CC(=O)NC3=O)cc2)cc1 (stereo not given) | -1.66 | 8.22 | 15.3 | 3.15 | 1.76 | 5.46 | 11.9 | 11.7 | 2.15 | 12.5 | -6.28
Cc1ccccc1C1(CNC(=O)NCCc2nnc3n2CCC3)CC1 | -1.76 | -5.26 | -101 | 5.17 | -3.41 | -2.37 | 7.19 | -19.3 | 0 | -2.6 | -0.461
O=C(NCC(O)c1cccc(F)c1)c1cccnc1O (stereo not given) | -5.99 | 16.4 | -2.16 | 7.14 | 9.52 | -4.79 | 5.05 | 7.58 | 7.29 | 13.6 | -7.57
O=C(CCc1nccs1)N1CCN(c2cccnn2)CC1 | -4.08 | 10.4 | 4.08 | 3.62 | 2.84 | -0.21 | -0.404 | 13.5 | 5.71 | 9.41 | -12.4
CNC(=O)[C@@]12CCC3(CCN(S(C)(=O)=O)CC3)[C@@H]1CN(S(C)(=O)=O)C2 | -2.26 | 13.5 | -10.4 | 2.21 | -3.81 | 0.248 | 6.78 | 9.73 | 1.07 | 11.1 | 1.21
FC(F)(F)C1CCCn2c(CNCc3ccsc3)nnc21 (stereo not given) | -2.76 | 2.67 | -9.01 | 4.99 | 2.63 | 1.56 | 20.2 | -14.2 | 9.29 | 18.5 | -3.87
